Screens as filed in PubChem.
miR122 inh: miR-122 Renilla sensor signal increase in Huh7, primary screen, miR-122 inhibitor project, cell-based, single point, plate reader; Huh7 miR-122 Renilla luciferase sensor, 48 h; neutral wells = 0, positive control = 100; hit rate 0.3% among 340,000; AID 602342, 2012; activation (reporter increase), % at 12.5 µM;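 active = mean replicate activation score at least 90 and every replicate individually at or above 90; inconclusive = only one of the two criteria met; inactive = neither criterion met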;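 note: higher luciferase means less miR-122 activity so hits act as miR-122 inhibitors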
Wnt bcat act: Wnt/beta-catenin pathway activators, primary screen, cell-based, plate reader, single point. Wnt/beta-catenin reporter cell assay, activator. activation, % at 9.35 µM. hit rate 1.2% among 300,000; in the data active = activation above about 30%, passing the limit was not always enough; inconclusive = no clear call, values can overlap the other calls
MITF act: activators of MITF-driven TRPM1 promoter reporter, primary screen, cell-based, SK-MEL-5, luciferase, single point; hit rate 0.75% among 300,000; activation, % at 12.5 µM; SK-MEL-5 TRPM1-promoter luciferase, 24 h; % of positive control, neutral wells = 0; AID 588334, 2011;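 active = mean activation of at least 80% with every replicate also reaching 80%; inconclusive = mean reaches 80% but some replicate falls short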
Env fusion inh: inhibitors of HIV-1 Env-driven cell-cell fusion, primary screen, HeLa-JRFL effector, CEM21 target cells, luciferase; inhibition, % at 12.3 µM; AID 651610, 2012; hit rate 1.1% among 360,000;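 active = mean replicate inhibition score of at least 50 and every replicate individually at or above 50; inconclusive = only one of the two criteria met; inactive = mean below 50 and not all replicates reaching 50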
esBAF inh: Bmi1 luciferase reporter increase in mESCs, primary screen, esBAF inhibitor project, mouse ES cells, Bmi1 luciferase knock-in, single point; AID 602393, 2012; reporter increase, % at 12.5 µM; hit rate 2% among 350,000; 24 h; 100% = twice the neutral-well signal; in the data active = activation above about 40%; inconclusive = no clear call, values can overlap the other calls;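 note: a rise in the Bmi1 reporter signal indicates esBAF inhibition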
Each line names hits and unclear results; the compound was inactive in the other large screens; [ ] = another dose, or the depositor's remark. Rows were chosen to be rich in hits. Some 3.4% of all compounds tested hit in one or more screens of this group.

c1ccc(CSc2nnc(NC3=NCCCCC3)s2)cc1	esBAF inh 41 (no result: Wnt bcat act, MITF act)
O=C(OCc1ccccc1)N1CCC2CC1c1cc(N3CCOCC3)ccc12 (centres undefined)	none
COc1ccc(-c2cc(=O)c3ccccc3[nH]2)cc1	none
COC(=O)Nc1nnc(-c2ccccc2OC)s1	Wnt bcat act 49 (no result: miR122 inh, esBAF inh)
COc1cc(S(=O)(=O)NC2CCCC2)c(OC)cc1C	miR122 inh inconclusive (no result: esBAF inh)
C=C1C(=O)C=C[C@]2(C)C[C@@H]3OC(=O)[C@](C)(O)[C@H]3C[C@@H]12	Wnt bcat act 43.0
COc1ccc2nc(NC(=O)c3ccccc3O)sc2c1	Wnt bcat act 38, MITF act 88
C=CCOC(=O)[C@H]1[C@@H]2C(=O)O[C@@H](c3ccccc3)[C@@H](c3ccccc3)N2[C@@H](c2ccc(OCCOC(=O)[C@H]3C[C@H]4C(=O)N[C@@H](CC(C)C)C(=O)N4[C@H]3c3cccc(OCCO)c3)cc2)[C@]12C(=O)Nc1ccccc12	none (no result: miR122 inh, Wnt bcat act, MITF act, esBAF inh)
CC(=O)Nc1ncc(Cc2cccc(Cl)c2)s1	none (no result: miR122 inh, esBAF inh)
Brc1ccc(-c2nnc(-c3cccc(Br)c3)o2)cc1	none (no result: Wnt bcat act, Env fusion inh, esBAF inh)
CCOC(=O)Nc1sc2c(c1C#N)CCC(C)C2 (centres undefined)	MITF act 83, esBAF inh inconclusive (no result: Wnt bcat act, Env fusion inh)
COCCNC(=O)C1Cc2c(ccc3ccccc23)O1 (centres undefined)	none
COc1ccc(C=C2CCc3ccccc3C2=O)cc1	none (no result: miR122 inh, MITF act, esBAF inh)
Cc1ccc2c(COC(=O)c3ccccc3Br)cc(=O)oc2c1	MITF act 118.0, esBAF inh 53.7
O=C(/C=C/c1cccs1)Nc1cccnc1	MITF act 92 (no result: miR122 inh, esBAF inh)
CC(C)(C)c1ccc(C(=O)c2c[nH]c(C(=O)NCc3cccnc3)c2)cc1	esBAF inh 55 (no result: Wnt bcat act, MITF act)
O=C(COc1ccc(F)cc1Br)NCc1ccccn1	esBAF inh inconclusive (no result: Wnt bcat act, MITF act)
O=C(C1CCCC1)N1[C@@H](CO)[C@@H](c2ccccc2)C12CN(CCC(F)(F)F)C2	none (no result: miR122 inh, Wnt bcat act, MITF act, esBAF inh)
CCN(CC)c1ccc(N)cc1S(=O)(=O)Nc1ccc(OC)cc1	miR122 inh 107
Cc1cc(C(=O)OCc2nnc(-c3ccccc3)o2)c(C)n1-c1ccccc1	none (no result: Wnt bcat act, Env fusion inh)
Cc1ccc(OCc2nc(-c3cccnc3)no2)cc1C	esBAF inh 37 (no result: miR122 inh)
CC(=O)c1c(C)[nH]c(C(=O)COC(=O)c2cccnc2Cl)c1C	esBAF inh 52.1 (no result: miR122 inh)
C[C@@H]1CN([C@@H](C)CO)C(=O)c2cc(C#Cc3cccc(F)c3)cnc2O[C@@H]1CN(C)C(=O)C1CCC1	none (no result: Wnt bcat act, MITF act)
C/C(=N\Nc1nncc2ccccc12)c1ccc(OCC(=O)N(C)C)cc1	MITF act inconclusive (no result: miR122 inh)
CCOC(=O)c1ccc(N=NN(C)C)cc1	MITF act 99 (no result: miR122 inh, esBAF inh)
O=C(CCS(=O)(=O)Cc1ccccc1)Nc1ncc([N+](=O)[O-])s1	esBAF inh 42
COc1ccc(C(=O)CSc2ncnc3nc[nH]c23)cc1	none (no result: miR122 inh, MITF act, esBAF inh)
Cc1cccc(OCc2nc3ccccc3n2C)c1	esBAF inh 64.2 (no result: MITF act)
C[C@@H]1CCCCO[C@@H](CN(C)S(=O)(=O)c2ccc(F)cc2)[C@H](C)CN([C@@H](C)CO)C(=O)c2cc(NC(=O)Nc3ccc(C(F)(F)F)cc3)ccc2O1	Env fusion inh inconclusive (no result: Wnt bcat act, MITF act)
O=C(NCc1ccc(F)cc1)[C@@H]1[C@@H](CO)[C@@H]2Cn3c(cccc3=O)[C@@H]2N1C(=O)C1CC1	none (no result: Wnt bcat act, MITF act, Env fusion inh)
COc1ccc2nc(-c3ccc(N)cc3)[nH]c2c1	Wnt bcat act 69
COc1ccccc1NC(=O)N1[C@H](CO)[C@H](c2ccccc2)[C@@H]1C#N	none (no result: miR122 inh, Wnt bcat act, MITF act, Env fusion inh)
C=CCSc1nc2c(cnn2-c2ccccc2)c(=O)n1N	Wnt bcat act 56 (no result: MITF act, esBAF inh)
Cc1ccc(C(=O)Nc2ccc3nccnc3c2)cc1	none (no result: Wnt bcat act, Env fusion inh, esBAF inh)
c1ccc(OCc2nc(-c3ccccc3)no2)cc1	Wnt bcat act 78, MITF act 102, esBAF inh 68
O=C(C[C@H]1CC[C@H](NC(=O)CN2CCOCC2)[C@@H](CO)O1)NC1CCCCC1	none (no result: miR122 inh, Wnt bcat act, MITF act)
C/C=C/c1cnc2c(c1)C(=O)N([C@@H](C)CO)C[C@H](C)[C@@H](CN(C)C(=O)C1CCC1)O2	none (no result: Wnt bcat act, MITF act, esBAF inh)
Cc1c(C=O)c2cc(OCc3ccccc3)ccc2n1C	esBAF inh 70.5 (no result: MITF act)
CCC(CC)C(=O)Nc1ccc(C(=O)c2ccccc2)cc1	none (no result: Wnt bcat act, Env fusion inh, esBAF inh)
N#C/C(=C\c1c(Cl)cccc1Cl)c1nc2ccccc2[nH]1	none
CCCNC(=O)N1[C@H](CNC(=O)CC)[C@@H](c2ccc(C3=CCCC3)cc2)[C@@H]1CO	none (no result: Wnt bcat act, MITF act, Env fusion inh)
O=C(NCc1ccccc1)c1cc(C2CCCN(C(=O)CCc3ccccc3)C2)on1 (centres undefined)	none (no result: MITF act)
CCOc1cc(/C=N/NC(=O)CSc2nnc(C)s2)ccc1OCc1ccccc1Cl	Wnt bcat act 52.3 (no result: miR122 inh, esBAF inh)
O=C(CNc1ccccc1F)Nc1cccc2ccccc12	esBAF inh 64
C[C@@H]1CN([C@H](C)CO)S(=O)(=O)c2ccc(C#Cc3ccc(F)cc3)cc2O[C@@H]1CN(C)C(=O)CN(C)C	none (no result: Wnt bcat act, MITF act)
O=C(COc1ccccc1)Nc1cccc(-c2ccc(N3CCOCC3)nn2)c1	Wnt bcat act inconclusive, MITF act 85.9
C[C@@H]1CN([C@@H](C)CO)S(=O)(=O)c2ccc(C#C[C@@H](C)O)cc2O[C@@H]1CN(C)C(=O)C1CCCCC1	none (no result: Wnt bcat act, MITF act)
COc1cccc(S(=O)(=O)N[C@@H]2CC[C@@H](CC(=O)NCc3ccccc3)O[C@@H]2CO)c1	none (no result: miR122 inh, Wnt bcat act, MITF act)
Cc1cc(/C=C2\SC(=S)N(Cc3ccco3)C2=O)c(C)n1-c1cccnc1	esBAF inh 43 (no result: Wnt bcat act, MITF act)
CC(C)(C)c1ccc(NC(=O)c2ccc(=O)[nH]n2)cc1	Wnt bcat act 33, MITF act 97
Cc1noc(C)c1NC(=O)Nc1cccc2c1O[C@@H](CN(C)S(=O)(=O)c1cccs1)[C@@H](C)CN([C@@H](C)CO)C2=O	none (no result: Wnt bcat act, MITF act, Env fusion inh)
Clc1ccc2[nH]c(-c3ccccc3)cc2c1	esBAF inh 60.1 (no result: Wnt bcat act, Env fusion inh)
C[C@@H]1CN([C@@H](C)CO)C(=O)Cc2cc(NS(=O)(=O)c3ccccc3)ccc2O[C@@H]1CN(C)Cc1ccc(C(=O)O)cc1	none (no result: Wnt bcat act, MITF act)
